Molecules are shown by their SMILES. Active and inactive are the calls of the source. The call rests on the fitted dose curve; in most records, active means well fitted curve in the direction sought with a large enough effect in the repeat runs; inconclusive means weak or mixed curves; inactive means flat fitted curve, though single readings scatter. Residues, ends and D or L forms follow the SMILES beside them.

A short description of the test: qHTS assay to test for compound auto fluorescence at 590 nm (red) in HepG2 cells (AID 720674). As to conditions: HepG2 autofluorescence, red 540/590 nm, 1 h; series mostly up to 46 µM. The source says:
U.S. Tox21 Program National Center for Advancing Translational Sciences [NCATS] NIH Chemical Genomics Center [NCGC] U.S. Environmental Protection Agency [EPA] National Institutes of Environmental Health Sciences [NIEHS] National Toxicology Program [NTP] U.S. Food and Drug Administration [FDA] Tox21 Assay Overview: Compound auto fluorescence often interferes with screening of the compound library against various biological targets and signaling pathways. Some of these compounds may have fluorophoric properties. Such properties may interfere with the assay outputs resulting in false positives and/or negatives. To decrease such complications and ensure the compound activities are relevant in terms of biological response, the Tox21 10K compound library was screened for auto fluorescence. From the fluorophores used as reporter signals in our screening assays, the auto fluorescence equivalencies of compounds against three fluorophores have been evaluated: Triamterene, Fluorescein and Rose Bengal sodium for blue, green and red fluorescence, respectively. The fluorescence intensities were measured using Excitation/Emission wavelengths at 405/460nm, 485/535nm and 540/590nm for blue, green and red labels, respectively. This assay includes the red fluorescence data.
Tox21 Assay Protocol Summary: 2,000 HepG2 cells in 5 uL of culture medium (MEM containing 10% FBS) per well were dispensed into black wall/clear bottom 1536-well plates using a Multidrop Combi Dispenser (ThermoFisher Scientific, Waltham, MA). The assay plates were incubated overnight at 37 C to allow cell attachment to the well bottom, followed by the transfer of 23 nL compound or DMSO vehicle by a pintool work station (Kalypsys , San Diego, CA). After the assay plates were incubated for 1 hr at 37 C and 5% CO2, fluorescence intensities in the assay plates were measured by an Envision (PerkinElmer, Shelton, CT) plate reader using three labels for measuring blue, green and red fluorescence at […] 460, 535 and 590 nm respectively.
On the technique in general: qHTS replaces the single test concentration by a dilution series.
As to `C=CC(N)CCC(=O)O` (stereo not given), the compound was called inactive.
On to `CCc1cn([C@H]2C[C@H](O)[C@@H](CO)O2)c(=O)[nH]c1=O`, for which the call was inactive.
In the case of `CC(C)C[C@@H](NC(=O)[C@@H](O)[C@H](N)Cc1ccccc1)C(=O)O`, the result was inactive.
For `NC(N)=NCCCCN=C(N)N`, the result was inactive.
Regarding `CC/C=C\C/C=C\C/C=C\C/C=C\C/C=C\CCCC(=O)O`, the call was inactive.
Under `CCCC(=O)c1cc(O)c(O)cc1O` stands “inactive”; under `O=C(O)COc1ccccc1/C=N/NC(=O)c1ccncc1`, “inactive”; under `N=C(N)c1ccc(/C=C/c2ccc(C(=N)N)cc2O)cc1`, “inactive”.
On to `CC[C@@]1([C@@H]2O[C@@H]([C@H]3O[C@@](O)(CO)[C@H](C)C[C@@H]3C)C[C@@H]2C)CC[C@H]([C@]2(C)CC[C@]3(C[C@H](O)[C@@H](C)[C@@H]([C@@H](C)[C@@H](OC)[C@H](C)C(=O)O)O3)O2)O1` (stereo in doubt), for which the result was inactive.
Under `CCCCCCCC1CCC(=O)O1` (stereo not given) stands “inactive”.
As for `CC[N+](CC)(CC)CCC(O)(c1ccccc1)C1CCCCC1` (stereo not given), the compound was classed as inactive.
On to `C/C(=C(/CCO)SSCC1CCCO1)N(C=O)Cc1cnc(C)nc1N` (stereo not given), for which the compound was called inactive.
As to `CC1=C(/C=C/C(C)=C/C=C/C(C)=C\C(=O)O)C(C)(C)CCC1`, the compound was classed as inactive.
Under `C/C=C/C1=C(C(=O)O)N2C(=O)[C@@H](NC(=O)[C@H](N)c3ccc(O)cc3)[C@H]2SC1` stands “inactive”; under `COc1cc2c(cc1OC)[C@@H](Cc1cc(OC)c(OC)c(OC)c1)[N+](C)(CCCOC(=O)CC/C=C/CCC(=O)OCCC[N+]1(C)CCc3cc(OC)c(OC)cc3[C@H]1Cc1cc(OC)c(OC)c(OC)c1)CC2` (stereo not given in full), “inactive”.
For `Nc1c(CC(=O)O)cccc1C(=O)c1ccccc1`, the compound was called inactive.
Under `CC(C)[C@H](NC(=O)[C@H](CC(=O)O)NC(=O)[C@H](CCCCN)NC(=O)[C@@H](N)CCCN=C(N)N)C(=O)N[C@@H](Cc1ccc(O)cc1)C(=O)O` (H-RKDVY-OH) stands “inactive”.
Turning to `CC(C)c1ncc([N+](=O)[O-])n1C`, the call was inactive.
Take `NC(=O)c1cc[n+](CC2=C(C(=O)O)N3C(=O)[C@@H](NC(=O)C(c4ccccc4)S(=O)(=O)[O-])[C@H]3SC2)cc1` (stereo not given in full): the compound was called inactive.
Take `CN=C(N)NCCC[C@H](N)C(=O)O`: the outcome was inactive.
On to `C[C@H](NCCc1ccc(O)cc1)[C@H](O)c1ccc(O)cc1`, for which the outcome was inactive.
As to `Cc1cc(Br)ccc1NC(=O)CCl`, the outcome was inactive.
Then `O=C1c2ccccc2C(=O)C1c1ccc(F)cc1`, with “inactive”; and `CC(C)[N+]1(C)[C@@H]2CC[C@H]1CC(OC(=O)C(CO)c1ccccc1)C2` (stereo not given in full), with “inactive”; and `NC(=O)[C@@H]1CCCN1C(=O)[C@H](Cc1cnc[nH]1)NC(=O)[C@@H]1CCC(=O)N1`, with “inactive”.
On to `CC12CCC(C1)C(C)(C)C2=O` (stereo not given), for which the result was inactive.
With `CN(C)CCC(O)(c1ccccc1)c1ccccc1Cl` (stereo not given), the compound was called inactive.
Take `CC[C@@H](C(=O)[C@@H](C)[C@@H](O)[C@H](C)CCc1ccc(C)c(O)c1C(=O)O)[C@H]1O[C@](CC)([C@H]2CC[C@](O)(CC)[C@H](C)O2)C[C@@H]1C`: the compound was classed as inactive.
Under `COc1c(Br)cc(Br)c(C)c1Br` stands “inactive”; under `CN1C(=O)C[C@@H](C(=O)N[C@@H](Cc2cnc[nH]2)C(=O)N2CCC[C@H]2C(N)=O)NC1=O`, “inactive”.
Then `CCCCC/C=C\C=C\C(=O)OCC`, with “inactive”; and `NCCCC(=O)O`, with “inactive”; and `c1ccc(-c2ccc(C(c3ccccc3)n3ccnc3)cc2)cc1` (stereo not given), with “inactive”.
Under `CN[C@H](CC(C)C)C(=O)N[C@H]1C(=O)N[C@@H](CC(N)=O)C(=O)N[C@H]2C(=O)N[C@H]3C(=O)N[C@H](C(=O)N[C@@H](C(=O)O)c4cc(O)cc(O)c4-c4cc3ccc4O)[C@H](O)c3ccc(c(Cl)c3)Oc3cc2cc(c3O[C@@H]2O[C@H](CO)[C@@H](O)[C@H](O)[C@H]2O[C@H]2C[C@](C)(N)C(O)[C@H](C)O2)Oc2ccc(cc2Cl)[C@H]1O` (stereo not given in full) stands “inactive”; under `CCOc1ccc([N+](=O)[O-])cc1`, “inactive”; under `O=C1CC[C@@H](C(=O)N[C@H]2C[C@@H]2c2ccccc2)N1`, “inactive”.
Regarding `Nc1nc(NC2CC2)c2ncn([C@@H]3C=C[C@@H](CO)C3)c2n1`, the call was inactive.
Under `CCCCCCCCCCCCCCCCC(C(=O)O)C(O)(CC(=O)O)C(=O)O` (stereo not given) stands “inactive”.
Under `CCCCCCOC(=O)c1cccnc1` stands “inactive”; under `O=C(O)c1cc2cc(Cc3cccnc3)ccc2o1`, “inactive”.

(Values after PubChem BioAssay (Tox21).)
